Among all 53,000 sequences or so, about 3,700 (7%) were called active. Shown is part of a subset that was picked to be rich in actives. Values without a mark were called inactive.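 The calls were made as follows: active = gene knockdowns whose robust z-score for IL-1 alpha signal is at least 2 or at most -2, so actives lie on both sides; inactive = the rest.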

These results are taken from PubChem BioAssay AID1508600 (Functional Genomics Laboratory (NCATS/FGL), 2020).

The nature of the assay: Components of the Cytosolic LPS Sensing Pathway: Gene Identification via Genome-wide siRNA Screen.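 Also: robust z of the log signal after scaling to non-targeting control siRNA wells of the plate.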 As to conditions: RAW264.7 macrophages, IL-1a HTRF, actives lie on both sides, screened at 100 nM (by protocol), cells primed 5 h with Pam3CSK4 first. The gist of the method: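 Read-out: IL-1a HTRF on supernatant, divided by plate negative-control median ×100, log-transformed and converted to robust z-score. Cells were RAW264.7 given 100 nM siRNA, Pam3CSK4-primed 5 hours, then LipidA-transfected 24 hour.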
In the case of GCACCAUUAAGGUUGCCAATT against Nudt11, the z-score is -1.16.

In the case of GGCAUACUUGUACCGCUAUTT against Mmp9, the z-score was -0.35.

GAAGCAGAUACCAAAACAATT against Kir3dl1: the z-score was -3.02 (active).

Regarding GGAUUUCAACAGACAGGUGTT against Paip2b, the z-score is 0.877.

As to GCAAAAGUAUUUUGUGUCCTT against Aamp, the z-score was 0.241.

Take CGGCAACUCAACAAGCUUATT against Cbfa2t3: the z-score was 2.38 (active).

For GGAGACUGACAAGAAAAUUTT against Gm16367, the z-score was -0.967.

Consider UUUACCUUGUCACCGUCUUTT against Olfr1029, for which the z-score was 1.03.

With GGUUUUCACCAUAUGCAGCTT against Zfp353-ps, the z-score is 0.267.

On to GGGAAAAUUCCAGAAUUGUTT against Serpinb9c, for which the z-score is -1.37.

For GGAGCAGGUUACCAGAAAATT against E130114P18Rik, the z-score is 0.301.

Turning to “CCAAAUUGUCUCUUCUAACTT against Dnah1”, the z-score was 0.0269.

Regarding GGCUCUCAUUGAUGCAUGUTT against Cpeb4, the z-score was -0.264.

Regarding GGCAUUUACUUACUGUUCATT against Slc39a10, the z-score was -0.331.

As for GCCGAGAGGGAUGUGUAUATT against Psmb1, the z-score was -2.54 (active).

As to GCUCCUGAACUAAUACAAGTT against Melk, the z-score was 5 (active).

Regarding GCGGUAUCCUAGCUGUGAATT against Brsk1, the z-score was -0.0667.

In the case of GGAAAGGUAAUGCAUCACATT against Rev3l, the z-score was -1.68.

As to GGUUGGACAACAUAAUAAGTT against Riox2, the z-score is 1.17.

In the case of GGCAAAAAUUUUUUCAUGCTT against Abcb4, the z-score is -0.47.

Regarding GGUGAAUACUUCAGAUACATT against Sult2b1, the z-score was -0.362.

Turning to CGUGCUGUAUGGCAAAGUUTT against Bst1, the z-score was 0.563.

On to GGUUAUCAUGAGGCCUUGGTT against Olfr1339, for which the z-score is -2.38 (active).

On to GCUGUACUAUCUUUUUCAUTT against Olfr165, for which the z-score is -0.0549.

As for CCCUGUUGAUGAACAAAUCTT against Ddt, the z-score was -0.262.

On to GGGAUACAAUGUAACAUACTT against L1cam, for which the z-score was -0.0915.

On to GGACCCAGAGAAGAUCAAATT against Etfrf1, for which the z-score was 0.514.

Regarding GCUGAAACUAACAUUUGAUTT against Anxa3, the z-score was 0.146.

GGCAAAGAGUGGUAAGAGUTT against Olfr1166: the z-score is -2.72 (active).

With GGUGUAGACUCCAACAUGUTT against Aarsd1, the z-score was 1.69.

Take GCCAACUCGAACAUUUUGATT against Zfp280b: the z-score was 0.567.

Consider GGGUACAUCUAACUUGAAUTT against Tnfrsf10b, for which the z-score is -0.411.

GCAAAAUCUAGGGAUAAGATT against Trdv2-2: the z-score is 0.259.

On to GCGAGUAGGACCAGUGAAATT against Xpo1, for which the z-score was -2.67 (active).

Regarding GGAUUACGGUGGGAUCAUGTT against Faxc, the z-score is -1.38.

In the case of GCCCAUGUUUGUGAGGGUUTT against Fem1al, the z-score is -0.0893.

In the case of GGUUGUUAGGAAUCGAUCCTT against Rps26, the z-score is 0.964.

Regarding GGAACAGCCUAUGUGGUCUTT against Sf3b6, the z-score was -2.17 (active).

With GGCUCUAACAUGACAAUUUTT against Hyal1, the z-score is -0.251.

With CGCCACUGCUUUGAUUACUTT against Coa5, the z-score is -1.51.

With GGCUCAAUAAAAUGAAGUGTT against Elovl2, the z-score was 2.03 (active).

Turning to CCUGCUCCUUACAUCUCGCTT against Foxred2, the z-score is 1.51.

In the case of GGACUACCGAACAAGAGAATT against Zfp318, the z-score is 0.241.

For the sequence GGGCUACUACAAUGAGUACTT against Phospho1, the z-score was 0.412.

GGUACCUUCAUCUUGGUGGTT against Olfr699: the z-score was -0.017.

With GGGCUUUAGCCUGAGCGAUTT against Gpc1, the z-score was -0.916.

GGGCACCUUAUACCAUAGATT against Bfar: the z-score is 0.345.

Consider GGAAACAGGUCUGUCCCAATT against Ankle1, for which the z-score was -2.22 (active).

On to GGACCAUAAAGUGUUACUATT against Tnrc6b, for which the z-score is 0.526.

Regarding GGACCAGUUAUCCUCACUGTT against Eapp, the z-score was -0.514.

For GGAAUCGAAACCAAUGUGUTT against Il1rl2, the z-score was -0.471.

Regarding CGCCUCAUCAUCUCGAUUCTT against Cnga3, the z-score was -1.63.

With GGCGCAUUAGCAGAGACUGTT against Mrps5, the z-score is 4.17 (active).

On to GGACUUUGAAAAGAGAAUUTT against Polb, for which the z-score was -0.213.

As to GGAUCAAAUUACAGAUCUUTT against Eef1e1, the z-score is 1.81.

In the case of “GCCAUCCUUGUGCUAAGAGTT against Ifna4”, the z-score is -0.604.

Consider GGAGCUGACGUGCUACUUATT against Speg, for which the z-score is 2.6 (active).

For GGAUGCUAAUUCAAGUCUUTT against Slc1a7, the z-score was 0.292.

For ACCUGUGAUGGUGGAGACUTT against AF067061, the z-score was 0.577.

For GGUGGACCUGCACUUUACCTT against Fam135b, the z-score is 0.67.

For “GCAUGAAGAGCUAAUGCUATT against Eprs”, the z-score is -0.364.

As for GGCACUUAAGGAAAUUGGGTT against Bloc1s1, the z-score was -2.02 (active).

As for CCUAGAGAGACAUAUUGUUTT against Vstm4, the z-score is -0.206.

In the case of GGGACUUUCGUAAUAAACCTT against Lman1, the z-score was -1.26.

For GCUUGAAGUCUCUUGCUGGTT against Nhlrc2, the z-score was 3.53 (active).

Turning to GGUAAUGAGCAGAUGAAGCTT against Sgta, the z-score is 0.622.

With GGUACAACAAAAAUGUGACTT against Vmn1r73, the z-score is -1.39.

With GGUCCUAACAUCCAGAGUGTT against Zfp438, the z-score was -1.06.

Take “GGAAAUGUAGUGAAGGGUGTT against Ndfip2”: the z-score is 2.03 (active).

GGCAGAAGUGGAAAAACAATT against Tmco1: the z-score is -0.417.

As for CCCUACUCCUCAGAACUUATT against Tbc1d10a, the z-score was -0.499.

In the case of GGGUAAUCAGAUUGAAAGATT against Dnah5, the z-score was 0.0753.

On to GGACUUCAUGGCUAGUUUCTT against B4galt4, for which the z-score was -0.14.

With CGUGACUCUGCUUUAACUCTT against Col27a1, the z-score was -2.27 (active).

Turning to CCUAGGUCAUAUUUCUCCATT against Bgn, the z-score was 0.224.

With GGCAUCAAGUUCUAUCUGUTT against Slc6a11, the z-score was -0.704.

In the case of GGGAGAAACGCAUCUUAUCTT against Ngly1, the z-score is 2.38 (active).

Consider GGACAUCAUGGACCUGAAGTT against Bmerb1, for which the z-score was -0.582.

With CGGACAUAGUCCAUCAUUCTT against Aig1, the z-score is 1.47.

As to GCGGCUCAAACUCAUUUUGTT against Gm4841, the z-score was 1.21.

GGAGAUUGAACAGUCAAACTT against Pex5: the z-score is 3.01 (active).

On to CCCUACUAUUGACGAAAACTT against Hpn, for which the z-score is 1.66.

Take CGCAGACAGAGACAACCUGTT against Casp6: the z-score is -0.73.

Take CGGGUUCCCAGGAAUUAAGTT against Col4a6: the z-score is 0.304.

With CGGUAAUCUUAUGACAACUTT against Gpc6, the z-score is 1.06.

With GGAAGUAUGUGUUUCUCAGTT against Prr9, the z-score is -2.41 (active).

On to GGAGCAGAAGUCAAUCAGGTT against Myo1b, for which the z-score is 0.419.

With CCCAGAAGGAUCUGCUCUUTT against Defa20, the z-score was -2.17 (active).

As for GGAAAGAAGAACCAAGCUCTT against Med6, the z-score was -1.01.

Consider GGUCAGAAAAGUAUGUUGGTT against Naip5, for which the z-score was 0.208.

GGAUAGUCAGAAAUGGAAATT against Chmp4c: the z-score is -0.43.

Take GCCAAUACACGUCUACUGATT against Gm1553: the z-score was -0.0632.

As to GGCAGCUGUAGAGGUGUUCTT against Haus7, the z-score is 2.36 (active).

For the sequence GCGUGAUCAUUGAUGUGGATT against Slc5a7, the z-score was 0.364.

In the case of GGAGGUGGAACUGCUGUAUTT against Fam180a, the z-score was -0.257.

Take GCACCUCCUGGGAUUACAUTT against Crp: the z-score was 0.412.

With CCAGAAACUAGCCUACUACTT against Vgll2, the z-score was 0.395.

On to GGUUCUGGUUUAGAUGCUATT against H2aw, for which the z-score was 2.36 (active).

For the sequence GGCUCUCAGUGCCAUCAUUTT against Stk40, the z-score was -0.858.

Take GGAUAUCCUUUCAAUAGAATT against Mcf2: the z-score was -0.225.

For GGAAUUGCACUUUUCCAAUTT against Phlda1, the z-score is 0.481.

Consider GGAAAUCAUCUUUUCAGAUTT against Slc7a12, for which the z-score is -0.443.

On to GGAGAAUGGUUCAUAUCUGTT against Trmt44, for which the z-score is -0.849.

With GCAUAGUUGGAACCGUAUUTT against Tdpoz3, the z-score was 2.25 (active).

Take GGCUCAGUACUUUCUAAAATT against Vmn1r72: the z-score is -0.637.

For CCAAUGAGUUAAUCACCUUTT against Olfr1135, the z-score was 0.587.

In the case of CCUACUCAAAUGAAGUUGUTT against Cdk17, the z-score is -0.384.

Take GGAGAUCCGUCGAAUCAACTT against Anxa4: the z-score was 3.19 (active).
